Legend:
Assay in all cases: PBM binding z-score (relative to random genomic background probes); higher = stronger binding; sequences stand for … in GC…GCGATTGACAGCGTAGAATGAAGG
[1] = tested on: FXR:RXRa (NR concentration 270 nM, RXRa partner concentration 90 nM)
Procedure, shortened: (§1)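 Binding z-scores were set against random background probes. The data came from custom Agilent 4×180K protein-binding microarrays carrying double-stranded probes with 34-nt variable regions, incubated 1 h with ligand-free nuclear receptor dimers. Partner-specific antibodies detected binding, and scanned fluorescence was regression-normalized.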

[2] = tested on: LXRa:RXRa (NR concentration 270 nM, RXRa partner concentration 90 nM)
Procedure, shortened: as §1

[3] = tested on: LXRa homodimer (NR concentration 270 nM)
Procedure, shortened: as §1

[4] = tested on: LXRb:RXRa (NR concentration 270 nM, RXRa partner concentration 90 nM)
Procedure, shortened: as §1

[5] = tested on: LXRb homodimer (NR concentration 270 nM)
Procedure, shortened: as §1

[6] = tested on: PPARa:RXRa (NR concentration 270 nM, RXRa partner concentration 90 nM)
Procedure, shortened: as §1

[7] = tested on: PPARg:RXRa (NR concentration 180 nM, RXRa partner concentration 90 nM)
Procedure, shortened: as §1

[8] = tested on: PPARg:RXRa 270nM:90nM, anti-RXR (NR concentration 270 nM, RXRa partner concentration 90 nM)
Procedure, shortened: as §1

[9] = tested on: PPARg:RXRa 30nM:10nM, anti-RXR (NR concentration 30 nM, RXRa partner concentration 10 nM)
Procedure, shortened: as §1

[10] = tested on: PPARg:RXRa 90nM:30nM, anti-RXR (NR concentration 90 nM, RXRa partner concentration 30 nM)
Procedure, shortened: as §1

[11] = tested on: PPARg:RXRa DBDmut IVT, anti-RXR (DBD mutation: RXRa K156A/R161A, NR concentration 270 nM, RXRa partner concentration 90 nM)
Procedure, shortened: as §1

[12] = tested on: PPARg:RXRa IVT, anti-PPARg (NR concentration 270 nM, RXRa partner concentration 90 nM)
Procedure, shortened: as §1

[13] = tested on: PPARg DBDmut:RXRa IVT, anti-PPARg (DBD mutation: PPARg1 K132A/R137A, NR concentration 270 nM, RXRa partner concentration 90 nM)
Procedure, shortened: as §1

[14] = tested on: PPARg DBDmut IVT, anti-PPARg (DBD mutation: PPARg1 K132A/R137A, NR concentration 270 nM)
Procedure, shortened: as §1

[15] = tested on: PPARg homodimer (NR concentration 180 nM)
Procedure, shortened: as §1

[16] = tested on: PXR:RXRa (NR concentration 270 nM, RXRa partner concentration 90 nM)
Procedure, shortened: as §1

[17] = tested on: PXR homodimer (NR concentration 270 nM)
Procedure, shortened: as §1

[18] = tested on: RARa:RXR (NR concentration 270 nM, RXRa partner concentration 90 nM)
Procedure, shortened: as §1

[19] = tested on: RARa homodimer (NR concentration 270 nM)
Procedure, shortened: as §1

[20] = tested on: RARb:RXRa (NR concentration 270 nM, RXRa partner concentration 90 nM)
Procedure, shortened: as §1

Sequence	PBM binding z-score [1]	PBM binding z-score [2]	PBM binding z-score [3]	PBM binding z-score [4]	PBM binding z-score [5]	PBM binding z-score [6]	PBM binding z-score [7]	PBM binding z-score [8]	PBM binding z-score [9]	PBM binding z-score [10]	PBM binding z-score [11]	PBM binding z-score [12]	PBM binding z-score [13]	PBM binding z-score [14]	PBM binding z-score [15]	PBM binding z-score [16]	PBM binding z-score [17]	PBM binding z-score [18]	PBM binding z-score [19]	PBM binding z-score [20]
CCTAGTTGGTCTAGGTCACACACGCTATAGGTAC	1.54	1.66	1.3	1.68	0.465	2.18	1.42	1.53	0.318	0.958	2.17	3.05	0.258	0.48	2.14	1.4	0.764	2.1	1.82	2.63
TCGAGTAGGTTACGAATGGGGCATTCAGCTTTCT	0.143	0.677	-0.52	0.42	-0.693	0.834	0.32	0.972	0.971	0.914	3.5	2.62	-0.724	-1.15	-0.342	-0.00987	-0.855	0.446	-0.789	0.855
ACTTATGGGTCAACGAGGTTATAGCACGCGTATA	5.3	4.47	0.915	3.85	0.967	5.33	6.12	5.78	2.91	5.01	6.33	5.8	1.52	2.09	2.41	4.34	1.69	4.3	1.76	3.89
TAGCCTAGGTCATTGGGCCAGTATTGTACGCATC	4.48	3.6	0.903	2.28	0.642	3.66	3.19	3.33	1.04	2.35	2.88	3.82	0.545	-0.273	1.88	1.57	-0.247	2.41	-0.7	3.58
GCGACCGGGGCAAAGCAGGTTACCATAAGGTTGG	0.264	0.812	-0.366	0.0322	-1.28	1.42	0.709	0.611	-0.666	-0.143	1.27	1.24	-1.18	-1.17	0.243	0.857	-0.433	1.31	-0.661	1.65
CCTTACGGGTCTCTGACAGGTTATAGCATTTGGA	-0.234	0.159	-0.00475	-0.0139	-0.262	0.166	0.168	0.115	-0.351	-0.00111	0.625	-0.443	-0.515	-0.237	0.678	-0.13	-0.251	0.185	0.262	0.256
TCTTGTAGTTCAACAGGAGGTTAAGAAAGATCGA	1.51	2.8	1	1.78	0.269	2.44	0.0566	1.66	2.29	1.89	1.24	0.804	0.436	-0.0772	1.16	3	0.574	2.75	0.938	2.56
CCGACTGGGGCAGAAAGGTTACCACACCATCCGG	0.286	0.428	0.0458	0.833	-1.17	2.21	1.74	2.66	0.555	2.13	1.83	1.76	-0.724	-0.799	0.71	0.929	-0.219	1.85	0.0999	1.92
CATCCAAGGTCAGCAGGTCAGTGAAAGCGACGTG	6.25	4.68	1.66	3.31	0.653	4.79	4.86	4.71	1.81	3.37	3.12	4.02	0.104	0.555	4.34	3.82	1.14	5.21	2.38	5.17
TCTTGTAGATCAATAGAGATTAAGAAAGTGCGCT	-0.285	0.252	-0.543	-0.171	-0.122	-0.000927	0.302	1.34	2.5	2.08	1.45	0.39	0.292	1.02	-0.0923	0.374	0.261	-0.0638	0.076	-0.192
ATCTGTAGGTAACCAAGTTCAGTGAATGCCGAAC	0.276	0.775	0.477	0.549	0.153	1.05	0.635	0.922	0.0596	0.358	2.89	2.55	-0.123	0.924	0.414	2.03	1.73	0.813	0.332	1.08
TCTCGGAGGACACGAAGGTAAGAGCTTTCCAGAG	0.0947	-0.361	-0.534	-0.695	-1.37	-0.0207	-0.0725	0.91	2.21	1.39	1.18	-0.283	-1.16	-1.1	-1.58	-0.316	-1.01	-0.153	-0.725	1.25
CCAGACAGGTGAGCAGGTAACTCAGCCTCGATTA	-0.268	0.0871	-0.134	0.00402	-0.328	0.272	0.174	-0.00169	-0.644	-0.464	1.15	0.619	-0.93	-1.41	0.319	-0.31	0.22	-0.516	0.0182	0.568
TTACCAAGGTGAATGTCGTTGATCCCTCTGTAGA	0.755	0.993	-0.247	0.681	-0.413	1.51	0.279	1.04	0.788	0.922	1.97	2.48	0.0323	0.0146	0.593	0.524	-0.383	1.12	0.309	1.34
GCTAGCAGGCCATTTGGTTCACTCAATGACGGGC	-0.456	-0.57	-0.84	-0.649	-0.937	-0.204	0.226	-0.536	-0.633	-0.582	1.03	-0.11	-0.667	-0.975	-0.906	-0.151	0.221	-0.572	-0.886	0.187
TCATATAGGTAAACAGGTGAAAGTGCGTAAGTTA	1.13	1.29	0.37	1.13	0.114	3.19	4.88	5.09	4.64	5.1	4.84	4.9	1.29	1.03	1.33	1.04	0.631	1.27	1.75	0.94
ATCGAAAGGTCGCGAGGTGAGTATACAGAAAGGC	5.31	4.1	-0.00351	3.19	-0.0982	5.26	4.54	4.93	1.89	3.56	0.5	3.13	1.02	0.918	1.25	3.33	0.012	4.35	0.464	4.48
CCAACTGGGGCAAGGTTACCATAACGCACAGCCA	0.213	0.726	-0.0339	0.872	-0.862	2.49	4.28	4.62	2.01	4.22	5.12	5.51	0.138	-0.27	0.543	0.378	0.0268	0.879	0.291	1.78
CCTTACGGGTCACTGACAGGCTATAGCATTTGGA	4.95	3.52	-0.0559	3.1	-0.0175	4.91	3.88	4.36	1.54	2.83	3.84	3.67	0.647	-0.225	2.27	2.94	-0.147	3.69	0.758	3.76
TCATATAAGTAAAAGGTGAAAGTCGGTGTGGTAA	1.04	1.71	0.168	1.8	0.141	3.59	3.78	5.58	5.48	6.35	3.39	2.38	0.923	0.618	1.82	1.24	0.368	2.22	1.48	1.83
TCTGTTAGTTGAAGGGCAACCGACGAGTCCGTTT	0.758	0.866	0.374	0.639	0.983	0.837	-0.0567	1.91	3.09	2.14	1.61	1.1	0.429	0.734	1.19	0.704	1.02	0.521	0.738	1.65
GTACCAAGGTGAAGAGGTCGTTGATGAGTAGGCG	1.67	1.32	0.0368	1.13	-0.425	3	1.95	2.49	0.544	1.72	1.79	2.51	-0.57	-0.181	1.37	2.15	0.607	2.68	-0.129	2.35
CAGCCCAGGTCAGGGCCAGTATAGGAGGAACGTT	2.46	1.34	-0.516	1.01	-0.951	2.27	0.962	0.716	-0.353	0.469	0.375	1.26	-1.13	-1.33	0.907	0.95	0.194	1.49	-0.138	3.45
CCTACCGGGCCAAGGTCATTGATCAGTCAAAGCA	3.14	3.01	1.23	2.66	-0.522	3.66	1.86	2.48	0.154	1.76	0.244	1.19	-0.794	-1.36	1.88	3.79	1.52	4	0.296	3.42
TAGCCTAGGTCAGTTCGGGCCAGTATACGCTATA	1.39	0.745	-0.272	0.551	-0.0472	1.22	0.33	0.647	-0.293	0.114	0.449	1.21	-0.878	-1.14	-0.282	1.53	-0.352	0.927	-0.951	2.92
TCATATAGGTAAACAGGTGGAAGTCCGTAAGTTA	0.72	0.64	0.229	0.692	0.0407	1.43	1.16	2.43	4.15	3.06	4.42	3.02	0.862	0.82	1.12	0.46	0.859	0.577	0.928	0.625
CAAACTAGGTCTAAGGTCAAAGTCGAGCCAACCA	5.18	4.6	2.94	4.32	1.16	6.52	10.5	9.19	9.22	10.2	3.97	5.92	1.31	0.848	2.46	4.42	1.59	4.7	1.21	4.14
ATATGTAGGTTATCGCGTCATTCAGTTTGCGCAT	0.694	1.01	0.372	1.1	0.647	3.31	3.86	3.94	1.41	3.08	7.52	6.92	1.88	2.41	0.975	0.655	0.292	0.918	0.606	0.976

— the supplement of paper PMC6555819
